{"source": "PubChem BioAssay (NCATS)", "note": "Inconclusive results are not listed. Entries that show only a call come without a potency. Activity calls are given as the source filed them. The call rests on the fitted dose curve; in most records, active means well fitted inhibition curve with a large enough effect; inconclusive means small, poorly fitted or top-dose-only effect; inactive means flat fitted curve, though single readings scatter. Potency means the concentration at half of the fitted maximal effect.", "data": [{"test": "P-glycoprotein substrates identified in KB-8-5-11 adenocarcinoma cell line, qHTS therapeutic library screen (AID 1346987); further: nearly all actives have a fitted effect of over 65% in size", "settings": "KB-8-5-11 (P-gp overexpressing) viability, CellTiter-Glo, 72 h; series mostly up to 44.5 µM", "summary_of_the_method": "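KB-8-5-11, a colchicine-selected P-gp-overexpressing KB-3-1 subline, was grown without colchicine for the assay. Cells were seeded at 500 cells/well, dosed in concentration-response and incubated 72 h at 37 degree C, 5% CO2. Viability was read by CellTiter-Glo luminescence.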", "values": [{"smiles": "COC1CC(O[C@H]2CC[C@]3(C=O)C4CC[C@]5(C)[C@@H](C6=CC(=O)OC6)CC[C@]5(O)[C@@H]4CC[C@]3(O)C2)OC(C)C1O[C@@H]1O[C@H](CO)[C@@H](O)[C@H](O)[C@H]1O", "note": "(stereo partly drawn)", "Potency": "153 nM (active)"}, {"smiles": "CC(=O)OC1CC(O)C(C)(C)C2CC(OC(C)=O)C3(C)C(CCC4(C)C(c5ccoc5)C(=O)C5OC543)C12C", "note": "(stereo not drawn)", "Potency": "inactive"}, {"smiles": "C=CC(C)(C)c1[nH]c2cccc3c2c1C[C@@H]1[C@@H]3[C@@H](OC(C)=O)[C@H](C)CN1C", "Potency": "inactive"}, {"smiles": "N#CC(OC1OC(COC2OC(CO)C(O)C(O)C2O)C(O)C(O)C1O)c1ccccc1", "note": "(stereo not drawn)", "Potency": "inactive"}, {"smiles": "CN1[C@@H]2CC[C@H]1CC(OC(=O)C1C=Nc3ccccc31)C2", "note": "(stereo partly drawn)", "Potency": "inactive"}, {"smiles": "CN1[C@H]2C[C@H](OC(=O)[C@H](CO)c3ccccc3)C[C@@H]1[C@@H](O)C2", "Potency": "inactive"}, {"smiles": "CC[C@H]1CN2CC[C@H]1C[C@@H]2[C@@H](O)c1ccnc2ccc(OC)cc12", "Potency": "inactive"}, {"smiles": "Clc1ccc(OCC2=NCCN2)cc1Cl", "Potency": "inactive"}, {"smiles": "C[C@@H]1[C@@H]2Cc3ccc(O)cc3[C@@]1(C)CCN2CC1CC1", "Potency": "inactive"}, {"smiles": "CC(C)=C1CC[C@]23CO[C@H](C2)[C@@](O)(C(=O)O)CCC13", "note": "(stereo partly drawn)", "Potency": "inactive"}, {"smiles": "COC1C(O)C(OC2CCC3(C=O)C(CCC4C3CCC3(C)C(C5=CC(=O)OC5)CCC43O)C2)OC(C)C1OC1OC(CO)C(O)C(O)C1O", "note": "(stereo not drawn)", "Potency": "432 nM (active)"}, {"smiles": "Clc1ccc(N2C[C@H]3CC[C@@H](C2)N3)nn1", "Potency": "inactive"}, {"smiles": "CC(C)(O)[C@H]1O[C@H]2CC[C@@]3(C)[C@@](O)(CC[C@H]4Cc5c([nH]c6ccccc56)[C@@]43C)C2=CC1=O", "Potency": "inactive"}, {"smiles": "CN(C)CCc1c[nH]c2ccc(CN3CCN(C)S3(=O)=O)cc12", "Potency": "inactive"}, {"smiles": "CC(=O)O[C@H]1C[C@@H](OC(C)=O)C(C)(C)C2C[C@@H](O)[C@]3(C)C(CC[C@@]4(C)[C@H](C5=CC(=O)OC5O)C[C@H]5O[C@]543)[C@]21C", "note": "(stereo partly drawn)", "Potency": "inactive"}, {"smiles": "C[C@H]1O[C@@H](O[C@H]2C[C@@H](O)[C@]3(CO)C4C(CC[C@]3(O)C2)[C@@]2(O)CC[C@H](C3=CC(=O)OC3)[C@@]2(C)C[C@H]4O)[C@@H](O)[C@@H](O)[C@H]1O", "note": "(stereo partly drawn)", "Potency": "432 nM (active)"}, {"smiles": "N#CC(C#N)=Cc1cc(O)c(O)c(O)c1", "Potency": "inactive"}, {"smiles": "CC[C@H]1CN2CC[C@H]1C[C@H]2[C@H](O)c1ccnc2ccc(OC)cc12", "Potency": "inactive"}]}]}
